From PubChem BioAssay (NCI)
About 83,000 compounds went through this panel and 20% of them were active in at least one assay; those are over-represented in the sample as a whole.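 Interpretation: 100, growth as untreated; towards 0, rising growth inhibition; 0, no net growth; 0 to -100, cell death. Compounds scoring below 10 were considered active.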 Values without a mark were called inactive. The source made the active and inactive calls.

What follows are molecules tested on NCI-H322M lung (assay: NCI-60 one-dose screen, 48 h (100 = growth as untreated, 0 = no growth, -100 = all killed)). Conditions: 10 µM unless noted.
With COc1ccc(/C=C/C(c2cc(OC)c(OC)c(OC)c2)n2cncn2)cc1 (centres undefined) the growth was 61.2%.
Cc1ncc(C(=O)Nc2ccc(CN3CCN(C)CC3)c(C(F)(F)F)c2)cc1C#Cc1cnc(N)c2ncccc12 showed a growth of 30.3%.
For Cc1ccc(C(=O)c2ccc(CC(=O)NN3C(=O)c4ccccc4C3=O)n2C)cc1, the growth was 102%.
Molecule CN(C)CCCC1(c2ccc(F)cc2)OCc2cc(-c3ccc4cc[nH]c4c3)ccc21 (centres undefined) has a growth of 65%.
In the case of O=C(/C=C/c1cccc(Cl)c1Cl)Nc1ncc(Cc2ccccc2Cl)s1, the growth is reported as 78.5%.
O=C(Nc1ccc(Cl)cc1)Oc1c(Cl)c(Cl)c(Cl)c(Cl)c1Cl gave a growth of 95.2%.
Molecule CCCCNC(=O)c1cc([N+](=O)[O-])cc(C2CCCCC2)c1O has a growth of 55.3%.
In the case of O=C1NC(=O)/C(=C/c2c(-c3ccccc3)nc3sc(COc4ccccc4)nn23)S1, the growth is reported as 96%.
COc1ccc2c(c1)c(/C(O)=C1\COC(=O)C1=O)cn2Cc1ccc(F)cc1 gave a growth of 101%.
Molecule CCN(CC)CCN1C(=O)c2cccc3c(/C=C/CN4C(=O)c5cccc6cccc(c56)C4=O)ccc(c23)C1=O has a growth of 97.4%.
In the case of O=C(CCCCCCN1CC(=O)N2[C@H](c3ccc(Br)cc3)c3[nH]c4ccccc4c3C[C@@H]2C1=O)NO, the growth is reported as 50.3%.
Work on NNCCc1ccc(NC(=O)CCCc2ccc(C(=O)Nc3ccccc3N)cc2)cc1 yielded a growth of 87%.
For Cc1cccc[n+]1C1c2ccccc2-c2ccccc21, the growth was 107%.
With CN(C)S(=O)(=O)Oc1ccc(-c2sc3cc(OS(=O)(=O)N(C)C)ccc3c2C(=O)c2ccc(OCCN3CCCCC3)cc2)cc1 the growth was 87.9%.

The molecules below were run on HOP-62 NSCLC in the same assay as above. Conditions: 10 µM unless noted.
In the case of C[C@@H]1O[C@@H](O[C@@H]2C[C@H](c3ccc4c(c3O)C(=O)C3=C(C4=O)[C@@]4(O)C(=O)C[C@](C)(O)C[C@@]4(O)C=C3)O[C@H](C)[C@H]2O)CC[C@@H]1O[C@H]1C[C@@H](O)[C@H](O)[C@@H](C)O1, the growth is reported as 113%.
With CC(=O)OC(c1ccccc1)C1CCOC1=O (centres undefined) the growth was 99.2%.
C=CCN1C(=O)c2cccc3c(N4CCOCC4)ccc(c23)C1=O was tested, and the growth was 26.4%.
Work on O=C(CCSc1nnc2n(Cc3ccccc3)c(=O)c3c4c(sc3n12)CCCC4)N1CCN(c2ccccc2)CC1 yielded a growth of 103%.
CC1=CCC(OC(=O)C(C)(C)CC(O)(C(C)O)C(O)C2(C)C=CC(Cc3ccc(C(C)C)cc3)(C(C)C)CC2)(C(C)C)CC1 (centres undefined) was tested, and the growth was 99.2%.
For c1ccc(CCNc2c3ccccc3nc3ccccc23)cc1, the growth was 55.1%.
Molecule CCCCNc1nnc2n(Cc3ccccc3)c(=O)c3c4c(sc3n12)CCCC4 has a growth of 44.5%.
For COc1ccc2cc(-c3ccnc4c(N=Nc5ccc(Cl)cc5)c(N)nn34)ccc2c1, the growth was 94.4%.
Molecule CCO/C=N/C1=C(C#N)C(c2ccc(F)cc2)c2sc3c(F)cccc3c2O1 (centres undefined) has a growth of 50.9%.
COc1cc2nc3sc(C(=O)Nc4ccc(C(=O)OC(C)C)cc4)c(C(=O)Nc4ccc(Cl)cc4C)n3c(=O)c2cc1OC showed a growth of 67.2%.
O=C(c1c[nH]c2ccccc12)c1n[nH]c(=S)n1-c1cccc(Br)c1 showed a growth of 81.7%.
With O=c1cc(-c2ccccc2)[nH]c2ncc(-c3ccc(F)cc3)n12 the growth was 67.7%.
With Clc1c(Cl)[n+](Cc2ccc3ccccc3c2)cn1Cc1ccc2ccccc2c1 the growth was -27.6% (active).
With COc1ccc(/C=C/C(=O)c2cc(OC)c(OC)c(OC)c2)cc1OCC(=O)Nc1nc2ccc(OC(F)(F)F)cc2s1 the growth was -53.3% (active).
With COc1cccc(Nc2ncnc3cc(NC(=O)CCl)ccc23)c1 the growth was -89.8% (active).
For COc1cc(/C=C/C(=O)c2ccc(-n3cc(CN4CCN(c5cc6c(cc5F)c(=O)c(C(=O)O)cn6C5CC5)CC4)nn3)cc2)ccc1O, the growth was 67.7%.
With C=C(C)[C@@H]1CCC[C@]2(C(=O)O)CC[C@]3(C)[C@@H](CC[C@@H]4[C@@]5(C)C/C(=C/c6ccncc6)C(=O)C(C)(C)[C@@H]5CC[C@]43C)[C@@H]12 the growth was 50.4%.
Work on O=C(N/N=C\c1cccc([N+](=O)[O-])c1)N/N=C/c1cccc([N+](=O)[O-])c1 yielded a growth of 92.9%.
Molecule O=C(Cn1nnc2ccccc21)N/N=C/c1c[nH]c2ccccc12 has a growth of 36.6%.
Cn1cc(-c2csc(-c3c[nH]c4ccc(F)cc34)n2)c2ccnc(Cl)c21 gave a growth of 98.2%.
